# Data: PubChem BioAssay (NCATS)
# “And” between values parts separate entries of the source, which are not always exact repeats. Equal entries are not always repeated. Results filed as inconclusive are left out. A call without a number means that no potency is given here. Values without a mark were called inactive. The source made the active and inactive calls. Calls follow the shape of the dose curve; as a rule, active = well fitted inhibition curve with a large enough effect; inconclusive = small, poorly fitted or top-dose-only effect; inactive = flat fitted curve, though single readings scatter.
# Legend:
# [1] = test system: NIH3T3; test: Cytotoxic Profiling of Annotated Libraries Using Quantitative High-Throughput Screening (AID 1296008); conditions: Five cell lines viability, CellTiter-Glo ATP luminescence, 48-72 h; max response: stronger effect = lower value
# How it was run: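 Cytotoxicity was measured as CellTiter-Glo ATP luminescence, read after 10 min at room temperature. Compound treatment of the cells lasted 48 or 72 hr at 37 degrees Celsius in a qHTS format.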
# [2] = test system: HACAT; test: qHTS assay to identify novel small-molecules to repurpose for Merkel cell carcinoma treatment (AID 1296009); conditions: MCC and control cell lines, CellTiter-Glo viability, 72 h; at 44.8 µM (top of the series) unless noted
# How it was run: (§1)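 Cell viability measured by CellTiter-Glo following 72 hr compound treatment at 37 degree celsius, with NPC and MIPE libraries tested in 8- and 11-point concentration series.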
# [3] = test system: MCC-13; test: as above; conditions: MCC and control cell lines, CellTiter-Glo viability, 72 h; series mostly up to 46 µM
# How it was run: as §1
# [4] = test system: MCC-26; test: as above; conditions: MCC and control cell lines, CellTiter-Glo viability, 72 h; series mostly up to 46 µM
# How it was run: as §1
# [5] = test system: MKL-1; test: as above; conditions: MCC and control cell lines, CellTiter-Glo viability, 72 h; series mostly up to 46 µM
# How it was run: as §1
# [6] = test system: MKL-2; test: as above; conditions: MCC and control cell lines, CellTiter-Glo viability, 72 h; series mostly up to 46 µM
# How it was run: as §1
# [7] = test system: UISO; test: as above; conditions: MCC and control cell lines, CellTiter-Glo viability, 72 h; series mostly up to 46 µM
# How it was run: as §1
# [8] = test system: WaGa; test: as above; conditions: MCC and control cell lines, CellTiter-Glo viability, 72 h; series mostly up to 46 µM
# How it was run: as §1
# [9] = test system: NIH3T3; test: as above; conditions: MCC and control cell lines, CellTiter-Glo viability, 72 h; at 44.8 µM (top of the series) unless noted
# How it was run: as §1
# Also: nearly all actives have a fitted effect of over 60% in size.
# Potency is read from the fitted curve at half-maximal effect.
SMILES,max response [1],outcome [2],Potency [3],Potency [4],Potency [5],Potency [6],Potency [7],Potency [8],outcome [1],outcome [9],Potency [1]
COC(=O)N[C@H](C(=O)N1CCC[C@@H]1c1ncc(-c2ccc(-c3ccc(-c4cnc([C@@H]5CCCN5C(=O)[C@@H](NC(=O)OC)C(C)C)[nH]4)cc3)cc2)[nH]1)C(C)C,2.81%,inactive,inactive,inactive,inactive,inactive,inactive,inactive,–,–,–
O=C(O)c1ccccc1C(=O)Nc1ccc(-c2ccccc2)cc1,–,inactive,inactive,–,inactive,inactive,inactive,inactive,inactive,inactive,–
Clc1ccc(-c2nc3sccn3c2C=NOCc2ccc(Cl)c(Cl)c2)cc1,-1.3%,inactive,inactive,inactive,inactive,inactive,inactive,inactive,–,–,–
CC=C(C)C(=O)O[C@H]1C(C)=C[C@]23C(=O)[C@@H](C=C(CO)[C@@H](O)[C@]12O)[C@H]1[C@@H](C[C@H]3C)C1(C)C,-20.8%,inactive,inactive,inactive,inactive,inactive,–,inactive,–,–,–
CC(C)=CC[C@@H](O)C1=CC(=O)c2c(O)ccc(O)c2C1=O,4.11%,inactive,inactive,inactive,–,20.9 µM (active),inactive,23.5 µM (active),–,–,–
CN1C[C@H]2c3ccccc3Oc3ccc(Cl)cc3[C@@H]2C1,-1.33% and 3.58%,inactive,inactive,inactive,inactive,inactive,inactive,inactive,–,–,–
CCNc1cc(NC2CCC(O)CC2)nc(Nc2ccc3c(ccn3Cc3ccccc3)c2)n1 (configuration not stated),–,inactive,inactive,inactive,inactive,–,inactive,inactive,inactive,inactive,–
CC=CCC=CCCC(=O)[C@H]1O[C@@H]1C(N)=O,1.26%,inactive,inactive,inactive,–,–,inactive,inactive,–,–,–
c1cc(-c2sc(-c3ccncc3)c(-c3ccncc3)c2-c2ccncc2)ccn1,4.17%,inactive,inactive,inactive,inactive,inactive,–,inactive,–,–,–
CNC(=O)c1ccc2cc(C3(O)CCn4cncc43)ccc2c1 (configuration not stated),3.68% and 1.07%,inactive,inactive,inactive,inactive,inactive,inactive,inactive,–,–,–
CC(=Cc1ccccc1)C=C1SC(=S)N(CC(=O)O)C1=O,–,inactive,inactive,inactive,inactive,inactive,inactive,inactive,inactive,inactive,–
CCN(CC)C(=O)c1ccc(O)c(OC)c1,-4.21%,inactive,inactive,inactive,inactive,inactive,inactive,inactive,–,–,–
CO[C@H]1C[C@@H]2CC[C@@H](C)[C@@](O)(O2)C(=O)C(=O)N2CCCC[C@@H]2C(=O)O[C@H]([C@@H](C)C[C@@H]2CC[C@H](O)[C@H](OC)C2)CC(=O)[C@H](C)C=C(C)[C@@H](O)[C@@H](OC)C(=O)[C@H](C)C[C@H](C)C=CC=CC=C1C,–,inactive,inactive,inactive,–,–,inactive,–,inactive; activator,inactive; activator,–
Clc1ccc(Cn2c(CN3CCCC3)nc3ccccc32)cc1,3.2% and 1.49%,inactive [at 17.4 µM],inactive,inactive,inactive,–,–,inactive,–,–,–
CCOC1OC(=O)C[C@H]1NC(=O)[C@@H]1CCCN1C(=O)[C@@H](NC(=O)c1ccc(N)c(Cl)c1)C(C)(C)C (some centres not stated),–,inactive,inactive,–,inactive,inactive,inactive,–,inactive,inactive,–
N[C@H](CSC(c1ccccc1)(c1ccccc1)c1ccccc1)C(=O)O,–,inactive,–,inactive,–,–,–,–,–,–,26.4 µM (active)
Cc1ccccc1C(C(=O)NC1CCCCC1)N(C(=O)Cn1ccnc1C)c1cccc(F)c1 (configuration not stated),-2.46% and -16.9%,inactive,inactive,inactive,inactive,inactive,inactive,inactive,–,–,–
CC[C@]1(O)C[C@@H]2CN(CCc3c([nH]c4ccccc34)[C@@](C(=O)OC)(c3cc4c(cc3OC)N(C)[C@H]3[C@@](O)(C(=O)OC)[C@H](OC(C)=O)[C@]5(CC)C=CCN6CC[C@]43[C@@H]65)C2)C1,–,inactive,119 nM (active) and 1.19 µM (active),–,75 nM (active) and 168 nM (active),75 nM (active) and 150 nM (active),0.237 µM (active),26.6 nM (active) and 75 nM (active),–,–,0.335 µM (active)
COc1ccc2c3c1OC1C[C@@H](O)C=C[C@@]31CCN(C)C2 (some centres not stated),1.03%,inactive,inactive,inactive,inactive,inactive,inactive,inactive,–,–,–
